{"source": "the supplement of paper PMC10338343", "note": "± gives the standard deviation.", "data": [{"tested_on": "EfPiwi piRISC loaded with L1MC piRNA (26 nt)", "test": "pre-steady-state target cleavage rate (min^-1); auxiliary factor: none (no Gtsf1); guide: L1MC piRNA 5'p-UAACUAAAUACUAUGCAAGCUGUAGG; higher = faster piRNA-guided slicing of the target", "outline": "(§1)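 Cleave-'n-Seq used a transcribed, DNA-blocked target RNA library at 0.1 nM and active affinity-purified piRISC with one synthetic guide at 1 nM, with or without 500 nM GTSF1 partner protein, in HEPES–potassium acetate buffer at 33 °C for 0–8 or 0–960 min. Uncleaved targets were sequenced and normalised to depth and to weakly complementary targets, and three trials were pooled with k3 capped at 0.0001 min^-1. The pre-steady-state cleavage rate was estimated by a burst-and-steady-state fit.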", "values": [{"sequence": "UCCUGGAUCAGCUUGCAUAUUAUUUAGUUA", "pre-steady-state target cleavage rate": "0.00536 ± 0.0048"}, {"sequence": "UCCUGGAUGUCGAACCAUUCAAUUUAGUUA", "pre-steady-state target cleavage rate": "< 0.0001"}, {"sequence": "UCCUGGAUGUGCAUGCAUAGUAUUUAGAUA", "pre-steady-state target cleavage rate": "< 0.0001"}, {"sequence": "UCCUGGAUGUCGAAGGAUAGUAUUAAGUUA", "pre-steady-state target cleavage rate": "< 0.0001"}]}, {"tested_on": "EfPiwi piRISC loaded with L1MC piRNA (26 nt)", "test": "pre-steady-state target cleavage rate (min^-1); auxiliary factor: 500 nM Ephydatia muelleri Gtsf1; guide: L1MC piRNA 5'p-UAACUAAAUACUAUGCAAGCUGUAGG; MIWI and MILI are mouse PIWI proteins and EfPiwi is from a freshwater sponge; tags in brackets are library labels; higher = faster piRNA-guided slicing of the target", "outline": "as §1", "values": [{"sequence": "UCCUGGAUCAGCUUGCAUAUUAUUUAGUUA", "pre-steady-state target cleavage rate": "0.0367 ± 0.011"}, {"sequence": "UCCUGGAUGUCGAACCAUUCAAUUUAGUUA", "pre-steady-state target cleavage rate": "< 0.0001"}, {"sequence": "UCCUGGAUGUGCAUGCAUAGUAUUUAGAUA", "pre-steady-state target cleavage rate": "0.00317 ± 0.0024"}, {"sequence": "UCCUGGAUGUCGAAGGAUAGUAUUAAGUUA", "pre-steady-state target cleavage rate": "< 0.0001"}]}]}
